Results taken from PubChem BioAssay (NCI).
This is part of a sample that, as a whole, favours compounds with a hit. Of some 83,000 tested, about 20% had one in any assay.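 Activity criterion: percent growth below 10, measured after cells in 96-well plates were exposed to a single compound concentration for 48 hours.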 Unmarked numbers belong to inactive results. Calls of active or inactive are those of the source.

Test system: OVCAR-3 ovarian
Experiment: NCI-60 one-dose screen, 48 h (100 = growth as untreated, 0 = no growth, -100 = all killed)
Conditions: 10 µM unless noted

| SMILES | growth |
| --- | --- |
| COc1cc(Cn2cc3c(c2)-c2onc(CN4CCCC4)c2CC3)cc(OC)c1OC | 100% |
| COC(=O)/C=C/c1c(C2(C)NC(=O)c3ccccc3N2)c(=O)oc2ccc(Cl)cc12 (stereo unspecified) | 102% |
| Cc1ccc2c(c1)Oc1nc(N)c(C#N)c(N)c1C2Sc1ccc(F)cc1 (stereo unspecified) | -88.1% (active) |
| COc1ccc(Cn2cc3c(c2-c2cc(OC)c(OC)c(OC)c2)CCc2c(CN4CCCC4)noc2-3)cc1 | -16% (active) |
| COc1ccc(Cn2cc3c(c2-c2cc(OC)c(OC)c(OC)c2)CCc2c(CN4CCOCC4)noc2-3)cc1 | 2.5% (active) |
| Cc1ccc(-c2nnc(SCc3ccc(O)c4ncccc34)n2-c2ccccc2)cc1 | 16.2% |
| Cc1ccc(S(=O)(=O)N(CC[C@@H]2C[C@H]2c2cc3ccccc3o2)S(=O)(=O)c2ccc(C)cc2)cc1 | 108% |
| Brc1ccccc1/C=N/Nc1nc(N/N=C/c2ccccc2Br)nc(N2CCOCC2)n1 | 85.2% |
| CC1=NC2=NC(=O)/C(=C3/N=C(C)C=C(c4ccccc4)N3N)NN2C(c2ccccc2)=C1 | 108% |
| NC(N)=Nc1ccc(Oc2cccc(Nc3ccc(Br)c(C(F)(F)F)c3)c2)cn1 | -94.3% (active) |
| COc1cc(Cn2cc3c(c2)-c2onc(CN4CCOCC4)c2CC3)cc(OC)c1OC | 113% |
| CCn1c(SCC(=O)Nc2cccc(C(=O)/C=C/c3cc(OC)c(OC)c(OC)c3)c2)nc2ccccc2c1=O | 14.3% |
| Cc1nn(-c2ccccc2)c2ncnc(N/N=C/c3ccccc3O)c12 | 29.4% |
| COc1cc(-c2nnc(SCc3ccc(O)c4ncccc34)n2-c2ccccc2)cc(OC)c1OC | 6.44% (active) |
| Oc1ccc(CSc2nnc(-c3ccc(Cl)cc3)n2-c2ccccc2)c2cccnc12 | 25.3% |
| CCc1ccc(SC2c3ccc(N(CC)CC)cc3Oc3nc(N)c(C#N)c(N)c32)cc1 (stereo unspecified) | -64.8% (active) |
| CS(=O)(=O)Nc1cc(-c2ccc3ncc(C#N)c(NCc4ccccc4O)c3c2)cnc1Cl | 3.31% (active) |
| c1ccc(C(c2nc3ncncc3[nH]2)N2CSc3nc4ccccc4n3C2)cc1 (stereo unspecified) | 105% |
| O=c1c2ccccc2nc(COc2ccccc2)n1NS(=O)(=O)c1ccc(Cl)cc1 | 103% |
| NC(N)=Nc1ccc(Oc2cccc(Nc3ccc(Cl)c(C(F)(F)F)c3)c2)cn1 | -93.8% (active) |
| O=C1CC(=O)N2CSCN(C(c3ccccc3)c3nc4ncncc4[nH]3)C2=N1 (stereo unspecified) | 107% |
| COc1cc(/C=N/NC(=O)c2cn(C3CC3)c3c(OC)c(N4CC5CCCNC5C4)c(F)cc3c2=O)ccc1O (stereo unspecified) | -73% (active) |
| C[C@H](CCC(=O)NCc1ccc(C(=O)Nc2ccccc2N)cc1)[C@H]1CC[C@H]2[C@@H]3[C@@H](O)C[C@@H]4C[C@H](O)CC[C@]4(C)[C@H]3CC[C@]12C | 64.3% |
| N#Cc1cn(Cc2ccc(Cl)cc2Cl)c(C(=O)c2ccc(Br)cc2)c1N | 105% |
| C=CCn1c(-c2nc3ccc(C(=C(C#N)C#N)c4ccccc4)cc3[nH]2)cc2cc(Br)ccc21 | 51.2% |
| COc1cc2nc(Cl)nc(Nc3cccc(C4=Nc5c(N)nc(N)nc5NC(c5ccc(Cl)cc5)C4)c3)c2cc1OC (stereo unspecified) | 62.6% |
